Pf growth 48h: inhibits P. falciparum growth in the first generation, 48 h. P. falciparum luciferase growth in erythrocytes, 48 h. Potency, µM (doses to about 28.7 µM), for inactives: at the highest dose activity change, negative = inhibition, actives largely listed as inhibitors. 310,000 tested, 5.9% active. AID 504832; also: potency is read from the fitted curve at half-maximal effect; % is scaled to controls: 0 for no effect and ±100 for the full control effect
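Here the parasites carry a stable luciferase gene and grow inside erythrocytes in Albumax-based RPMI medium with compound for one erythrocytic cycle. Activity is scored as loss of luminescent signal.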
CHX counter: affects cycloheximide protein synthesis inhibition readout, counter-screen; 300,000 tested, 12% active; max response, %; cell reporter, cycloheximide protein synthesis inhibition counterscreen; AID 2314; in the data active = max response mostly above about 13%, no sharp cut-off; inactive = mostly below about 14%; also: read at 38.3 µM for the half of the compounds with a filed dose; 0% is about no effect
LmPK inhibitor: LmPK (Leishmania mexicana) enzyme inhibition. purified LmPK, Kinase-Glo ATP luminescence, 1 h. 290,000 tested, 0.37% active. Potency, µM (titrated, usually from 57.5 µM), for the others: at the highest dose activity change, negative = inhibition, usual class: inhibitors; also: potency is read from the fitted curve at half-maximal effect; % is scaled to controls: 0 for no effect and ±100 for the full control effect
Target sequence (Q27686 whole entry, looked up): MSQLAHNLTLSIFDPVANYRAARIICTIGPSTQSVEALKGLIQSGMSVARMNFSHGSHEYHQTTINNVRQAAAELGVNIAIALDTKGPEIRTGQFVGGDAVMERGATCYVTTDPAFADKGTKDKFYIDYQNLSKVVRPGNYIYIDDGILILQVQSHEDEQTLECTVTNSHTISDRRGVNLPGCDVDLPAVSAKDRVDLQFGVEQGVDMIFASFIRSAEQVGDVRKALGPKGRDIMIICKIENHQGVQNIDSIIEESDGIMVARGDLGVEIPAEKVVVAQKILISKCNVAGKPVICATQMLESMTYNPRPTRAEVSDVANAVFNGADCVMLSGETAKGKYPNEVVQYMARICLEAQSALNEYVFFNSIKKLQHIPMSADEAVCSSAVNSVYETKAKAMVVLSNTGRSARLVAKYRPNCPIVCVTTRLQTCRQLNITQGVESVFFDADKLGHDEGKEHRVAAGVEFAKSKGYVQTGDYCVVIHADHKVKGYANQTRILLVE
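Kinase-Glo luminescence read after 1 h RT reaction of 0.1 nM LmPK with 0.5 mM PEP and 0.1 mM ADP. Activity scaled between uninhibited and enzyme-free controls.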
Shiga toxin inh: inhibitors of Shiga toxin in Vero cells; Vero cells, Shiga toxin protein synthesis inhibition reporter; inhibition, % at 38.7 µM; 290,000 tested, 9.2% active; AID 2315; in the data active = inhibition mostly above about 28%, no sharp cut-off; inactive = mostly below about 43%; also: 0% is about no effect
Pf growth 96h: inhibits malaria parasite growth, 96 h | Potency, µM (top dose mostly 28.7 µM), without a hit: at the highest dose activity change, negative = inhibition, usual class: inhibitors | P. falciparum luciferase reporter growth, 96 h | 320,000 tested, 6.9% active | AID 504834; also: potency is read from the fitted curve at half-maximal effect; % is scaled to controls: 0 for no effect and ±100 for the full control effect
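Luminescence readout: decreased luciferase signal marks inhibited growth of reporter-expressing P. falciparum in infected red cells (2% hematocrit, 0.05% parasitemia final), exposed to compound two generations (96 h, 37 C, 5% CO2).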
An asterisk follows results filed as active; i = inactive; ? = inconclusive; / = not tested or not shown. The list is not random: actives were taken first. Their share in the collection is about 22%. Unless noted, calls follow the shape of the dose curve; as a rule, active = well fitted inhibition curve with a large enough effect; inconclusive = small, poorly fitted or top-dose-only effect, or another doubt; inactive = no such curve, though single readings can be large or run the other way.

SMILES | Pf growth 48h | CHX counter | LmPK inhibitor | Shiga toxin inh | Pf growth 96h
CN(C)c1ccc(N=Nc2cccc3ccoc23)cc1 | i | 56* | -15% | 137* | 203%
C/C(=N/Nc1cc(-c2ccccc2)nc(-c2ccccc2)n1)c1ccc(O)cc1 | ? | 23* | -7% | 31 | ?
CC(C)CN(C(=O)c1cc(Cl)nc2ccccc12)C1CCS(=O)(=O)C1 (configuration not stated) | ? | / | / | / | 35%
Cn1c(SCC(=O)Nc2ccc(Br)cc2)nc(O)cc1=O | -3% | -3 | 3% | 19 | 12%
O=C(Nc1ccnn1C1CCN(C/C=C/c2ccccc2)CC1)c1cccc(F)c1 | ? | 0 | -6% | -3 | 5%
CCCCCC(=O)Nc1cccc(C2=NOC3(C2)C[C@@H](C(N)=O)N(C(=O)C2(C)CC2)C3)c1 (some centres not stated) | 23% | -3 | -2% | -6 | -4%
CN1CCN(CCC(=O)Nc2ccccc2)CC1 | 17% | -2 | 3% | -2 | 5%
O=C(NC(=S)Nc1ccc2[nH]c(=O)[nH]c2c1)c1ccccc1[N+](=O)[O-] | 26% | 46* | -10% | 48* | ?
COc1ccc(C(=O)COC(=O)c2cc(S(=O)(=O)N3CCCCC3)ccc2N2CCOCC2)c(OC)c1 | 9.3µM* | / | / | / | 9.3µM*
Cc1ccc(C)c(N2CCN(C(=O)c3nn(C)c4c3CS(=O)(=O)c3ccccc3-4)CC2)c1 | ? | -7 | 9% | -3 | 20%
COc1ccc(-c2nc3ccccc3s2)cc1O | -22% | 7 | 16µM* | 15 | -11%
COc1cccc(CNc2ccc3c(c2)ncn3C(C)C)c1OC | / | 44* | -6% | 162* | 0%
O=C(NCc1ccccc1F)C1CCCN(c2cnccn2)C1 (configuration not stated) | 0% | 1 | -9% | -12 | 3%
Cc1noc(C)c1COC(=O)c1ccccc1Sc1ccccc1C#N | / | 0 | 5% | -10 | 12µM*
Cc1cccc(-c2cc3nc4c(c(NCc5ccco5)n3n2)CCCC4)c1 | -11% | 57* | 0% | 126* | 0%
COc1cc(CO)ccc1OCC(=O)Nc1ccc(Br)cc1 | 22% | 21* | -2% | 96* | ?
O=[N+]([O-])c1cccnc1N/N=C/c1ccccc1O | 136% | 43* | 14µM* | 78* | 261%
O=C(Nc1cc(Cl)ccc1Cl)c1ccc(-c2ccccc2)cc1 | 54% | 17* | -4% | 35 | ?
CN1CCN(c2ccc(S(=O)(=O)N3CCCCC3)cc2NC(=O)COc2cccc(Cl)c2)CC1 | 10µM* | / | / | / | ?
CCN(CC)c1ccc(/C=N/NC(=O)c2ccc(O)cc2)cc1 | / | 49* | / | 116* | /
CSc1ccc(S(=O)(=O)N2CCC(C(=O)NC3CC3)CC2)cc1 | 4.1µM* | -5 | 4% | 3 | -9%
O=C(NCC(=O)N1CCN(c2ccccc2)CC1)c1ccc(Cl)cc1 | -5% | -1 | -1% | 2 | 3%
CC(C)(C)C(=O)Nc1sc2c(c1C#N)CCN(Cc1ccccc1)C2 | -12% | 2 | 7% | 18 | 17%
O=C(NCC(c1cccs1)N1CCOCC1)C1CCN(S(=O)(=O)c2c(Cl)cccc2Cl)CC1 (configuration not stated) | 13µM* | / | / | / | ?
O=C(O)C1CC=CCC1C(=O)Nc1cccnc1 (configuration not stated) | 9.3µM* | -2 | 2% | 3 | 86%
SMILES | Pf growth 48h | CHX counter | LmPK inhibitor | Shiga toxin inh | Pf growth 96h
N/C(=N\N=C\c1ccc(O)cc1)c1nonc1N | 363% | 30* | ? | 58 | -33%
O=C(CSc1nnc(SCc2ccccc2)s1)N/N=C/c1ccc(C(=O)O)cc1 | 71% | -2 | -3% | 9 | 24%
CCCCCCOc1ccc(C(=O)O)cc1 | 14% | 16* | -7% | 42* | 4%
COc1ccc(O)c(C2=Nc3ccccc3N=C(c3cccs3)C2)c1 | -7% | 16* | -1% | 2 | 1%
Cc1cccc(N/C(N)=N/c2nc3c(c(=O)[nH]2)CCCC3)c1 | 13% | 1 | 1% | -8 | 22%
CCOc1ccc(N=C2NC(=O)CS2)cc1 | -4% | -4 | 8% | / | 4%
Cc1cccc(NC(=O)c2snc3c(=O)[nH]cnc23)c1 | 11% | -3 | -2% | 30 | 6.6µM*
COc1cc2c(cc1OC)C(c1ccc(N(C)C)cc1)NCC2 (configuration not stated) | 11% | 9 | -5% | -5 | 21%
c1coc(-c2nnc(NC3=NCCC3)o2)c1 | 85% | 29* | -16% | 66* | ?
OCCn1c(C(F)(F)F)nc2ccccc21 | -10% | -4 | 3% | 15 | 4%
O=C(Nc1cc(Cl)cc(Cl)c1)c1coc(=O)c(Br)c1 | -19% | 24* | 19% | 39* | ?
CCOC(=O)C1(Cc2ccccc2C)CCCN(C(=O)c2sccc2C)C1 (configuration not stated) | ? | 29* | -5% | 20 | ?
CC(C)N(Cc1ccccc1)C(=O)CN1C(=O)NC2(CCCc3ccccc32)C1=O (configuration not stated) | ? | -1 | 3% | -3 | -21%
CCOc1ccc(CN(C)C(=O)CNC(=O)c2sc3ccccc3c2Cl)cc1 | -16% | / | / | / | -19%
CCCc1cc(C(=O)Nc2cccc([N+](=O)[O-])c2)cs1 | 65% | 65* | -4% | 104* | 33%
CCOc1ccccc1NC(=O)CSc1nnc(CNC(=O)c2cc(OC)c(OC)c(OC)c2)o1 | 14% | 5 | -7% | 11 | ?
O=C1CC(c2ccc(Cl)cc2)CC(O)=C1C=NCCO (configuration not stated) | 19% | -1 | -2% | -1 | 62%
O=[N+]([O-])c1cc(-c2ccc(C(=S)N3CCOCC3)o2)ccc1Cl | 22% | 31* | -20% | 55* | ?
COc1ccc(-c2cn3cccnc3n2)cc1NC(=O)C1CCCC1 | ? | -3 | 3% | -9 | 11%
CCOc1ccc(S(=O)(=O)N2CCC(C(=O)OC(C)C(=O)NC3CCCCC3C)CC2)cc1 (configuration not stated) | 8.3µM* | / | / | / | 13µM*
COc1ccccc1-n1nnnc1SCC(=O)NC1CCCCC1 | 25% | -2 | -5% | 4 | -6%

Bioassay records deposited in PubChem by National Center for Advancing Translational Sciences (NCATS).
